Measured values reported in PubChem BioAssay AID602447 (National Center for Advancing Translational Sciences (NCATS), 2012).
Inconclusive results are not listed. Calls of active or inactive are those of the source. The rule behind the calls is not given here.

The compounds below were run against Beta-2 adrenergic receptor (Homo sapiens) (UniProt P07550) (assay: qHTS for antagonists of the Thyroid Stimulation Hormone Receptor: Hit Validation with Beta-2 Adrenergic Receptor). Conditions: B2AR-expressing cells, cAMP HTRF, antagonist counterscreen; stronger effect = higher value.
Beta-2 adrenergic receptor (Homo sapiens), sequence (P07550 whole entry, looked up): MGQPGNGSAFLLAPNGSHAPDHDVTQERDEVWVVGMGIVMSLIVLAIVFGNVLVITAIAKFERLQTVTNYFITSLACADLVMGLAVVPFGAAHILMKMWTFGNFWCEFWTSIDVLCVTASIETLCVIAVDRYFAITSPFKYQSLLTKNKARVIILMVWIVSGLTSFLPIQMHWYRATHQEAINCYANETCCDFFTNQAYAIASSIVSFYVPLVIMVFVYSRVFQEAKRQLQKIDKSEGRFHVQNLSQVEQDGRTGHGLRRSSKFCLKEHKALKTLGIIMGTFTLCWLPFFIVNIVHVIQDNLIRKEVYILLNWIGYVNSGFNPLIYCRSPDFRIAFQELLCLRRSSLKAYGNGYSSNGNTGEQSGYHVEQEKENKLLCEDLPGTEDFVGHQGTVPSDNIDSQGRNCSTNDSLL
Description: The thyroid-stimulating hormone receptor (TSHR) is a member of the 7 trans-membrane-spanning receptor (7TMR) family of cell surface receptors. TSHR-mediated hyperthyroidism is important in thyroid pathology. The development of small molecule antagonists of TSHR may lead to therapeutic approaches for TSHR-mediated hyperthyroidism caused by constitutively activating mutations or stimulating auto-antibodies associated with Graves' disease. Graves' disease is the leading cause of hyperthyroidism and is caused by autoantibodies that stimulate TSHR (TsAbs) causing thyroid growth and unregulated overproduction of thyroid hormones and existing treatments have liabilities (agranulocytosis). In addition, TSHRs are known to be expressed in multiple extrathyroidal tissues including bone, brain, kidney, testis, fat and cells of the immune system but the role of the TSHR in these tissues is not clear. Therefore, TSHR antagonists/inverse agonists could be used as probes of extrathyroidal TSHR function. Finally, TSHR inverse agonists, which are a subclass of antagonists that inhibit agonist-independent (or basal or constitutive) TSHR signaling, could be used to inhibit TSH-independent signaling in patients with recurrent or metastatic thyroid cancer who are receiving thyroid hormone to suppress TSH. In collaboration between scientist from the NCGC and the NIDDK, a miniaturized HTRF high-throughput screen was developed. It's a cell based assay, where an anti cAMP antibody contains a fluorescent cryptate tag (excitation 337 nm; emission 620 nm) and the acceptor is cAMP-d2 (excitation 620 nm; emission 665 nm). When antibody and cAMP-d2 interact and are excited by a 337 nm light, a FRET occurs resulting in emission at 665 nm. The assay is competition between cAMP-d2 and cAMP (from the cell lysate). The homogeneous protocol allows for one step dispense after stimulation that is automation friendly. This is a hit validation assay in a counterscreen using beta-2 adrenergic receptor, a closely related hormone receptor NIH Chemical Genomics Center [NCGC] NIH Molecular Libraries Probe Centers Network [MLPCN] Grant: MH090855 Assay Provider: Marvin Gershengorn, NIDDK
An anti cAMP antibody contains a fluorescent cryptate tag (excitation 337 nm; emission 620 nm) and the acceptor is cAMP-d2 (excitation 620 nm; emission 665 nm). When antibody and cAMP-d2 interact and are excited by a 337 nm light, a FRET occurs resulting in emission at 665 nm. The assay is competition between cAMP-d2 and cAMP (from the cell lysate). The homogeneous protocol allows for one step dispense after stimulation that is automation friendly.

SMILES	max inhibition
O=S(=O)(Nc1cc(Cl)ccc1-n1cncn1)c1cc(Br)ccc1Br	72.6% (active)
CC(=O)Oc1c(C)cc(Cl)cc1C(=O)Nc1ccc([N+](=O)[O-])cc1Cl	82.9% (active)
O=C(Nc1nc(-c2ccccc2)cs1)c1ccccc1NS(=O)(=O)c1ccc(F)cc1	96% (active)
O=C1/C(=C\c2cc([N+](=O)[O-])ccc2O)SC(=S)N1Cc1ccc(Cl)cc1	90.7% (active)
Cc1ccc(-n2[nH]c(C)c(/C=N/Nc3ccc([N+](=O)[O-])cc3[N+](=O)[O-])c2=O)cc1C	88.7% (active)
O=C(COc1cccc2ccccc12)Nc1ccc(Cl)cc1C(=O)O	85.8% (active)
O=C(Nc1ccc(Oc2ccc(Cl)cc2)c(Cl)c1)c1cc(I)cc(I)c1O	91.3% (active)
O=C1NC(=S)S/C1=C\c1ccc(SCc2ccccc2)o1	92.6% (active)
COc1ccc(OCC(=O)NC(=S)Nc2ccc(N3CCOCC3)c(Cl)c2)cc1	89.7% (active)
Oc1c(Cl)cc(Cl)c(Cl)c1Cc1c(O)c(Cl)cc(Cl)c1Cl	96.4% (active)
COc1ccc(-c2csc(/C(C#N)=C\c3ccc(O)c([N+](=O)[O-])c3)n2)cc1OC	94.4% (active)
CCSC1=NSC2=NC(=O)/C(=C\c3coc4ccccc4c3=O)C(=N)N12	96.6% (active)
CCn1nc([N+](=O)[O-])c(C(C#N)c2nc3cc(C(F)(F)F)ccc3s2)c(Cl)c1=O (centres undefined)	94.3% (active)
O=c1cc(C(F)(F)F)[nH]c2c(C(F)(F)F)cccc12	88.6% (active)
